Only some compounds are listed: those with a hit (about 4.5% of all), similar ones and a draw of the others.
Efflux pump mplx – inhibitors of Candida efflux pumps in yeast, primary screen, S. cerevisiae, Nile Red, multiplex | S. cerevisiae Candida pump triplex | inhibition, % at 10 µM | 330,000 compounds, 0.44% hits | AID 485275, 2010;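 active means plate passing quality check with inhibition over a set limit, or well fluorescence over plate mean plus 4 SD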;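 further: Nile Red retained in pooled yeast measured as flow cytometry median fluorescence; 0% = buffer negative control and 100% = Enniatin B positive control; higher means more Nile Red kept so more efflux inhibition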
Rtt109 HAT inh – inhibitors of C. albicans Rtt109/Vps75 HAT, primary screen, biochemical, ThioGlo CoA-SH fluorescence, plate reader; Histone acetyltransferase RTT109 (Candida albicans (strain SC5314 / ATCC MYA-2876)), …; purified Rtt109/Vps75, 4 h; inhibition, % at 34.9 µM; 330,000 compounds, 0.16% hits; AID 540336, 2011;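 active means inhibition of at least 50% in every replicate; inconclusive means best replicate reaches 50% inhibition but some replicates fall short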
GRK2 inh – compounds blocking aptamer binding on GRK2 – biochemical, human GRK2, bead flow cytometry, HTS, primary screen; Beta-adrenergic receptor kinase 1 (Homo sapiens), P25098; FAM-aptamer displacement from GRK2; inhibition of aptamer binding, % at 10 µM; 330,000 compounds, 0.59% hits; AID 488847, 2010;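 active means inhibition of aptamer binding above 40%, roughly 3 SD of noise, on plates passing a quality check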;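 further: median bead fluorescence of bound FAM aptamer so fluorescent compounds give negative values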
Target sequence (P25098 whole entry, looked up): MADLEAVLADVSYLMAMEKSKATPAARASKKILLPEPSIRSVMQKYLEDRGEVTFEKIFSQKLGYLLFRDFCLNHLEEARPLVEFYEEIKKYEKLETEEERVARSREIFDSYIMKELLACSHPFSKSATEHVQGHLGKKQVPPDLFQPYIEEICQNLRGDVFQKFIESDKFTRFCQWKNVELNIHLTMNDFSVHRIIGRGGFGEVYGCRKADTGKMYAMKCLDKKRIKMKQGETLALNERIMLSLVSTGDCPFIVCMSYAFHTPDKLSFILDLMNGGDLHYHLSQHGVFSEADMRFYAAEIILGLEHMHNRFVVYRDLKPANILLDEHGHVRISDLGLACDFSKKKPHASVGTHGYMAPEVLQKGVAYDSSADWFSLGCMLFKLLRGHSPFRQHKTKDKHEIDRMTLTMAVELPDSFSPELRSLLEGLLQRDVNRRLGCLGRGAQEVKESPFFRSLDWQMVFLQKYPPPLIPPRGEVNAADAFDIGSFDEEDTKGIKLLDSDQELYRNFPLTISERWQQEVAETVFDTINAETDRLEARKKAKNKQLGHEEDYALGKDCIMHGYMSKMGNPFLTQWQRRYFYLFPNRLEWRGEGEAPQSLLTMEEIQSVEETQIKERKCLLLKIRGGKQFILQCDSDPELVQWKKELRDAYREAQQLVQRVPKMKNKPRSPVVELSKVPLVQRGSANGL
HDAC3 inh – HDAC3 deacetylase inhibitors, primary screen, biochemical, fluorescence, cell-free homogeneous; 320,000 compounds, 0.15% hits; inhibition, % at 8.3 µM; Histone deacetylase 3 (Homo sapiens), O15379; recombinant HDAC3, fluorogenic peptide/trypsin coupled; in the data active means inhibition above about 26%, passing the limit was not always enough; inconclusive means no clear call, values can overlap the other calls
Rce1 inhib – yeast Rce1p protease inhibitors, primary screen, biochemical, fluorescence, cell-free homogeneous. yeast membranes, quenched prenylated peptide cleavage fluorescence. calls only. 290,000 compounds, 0.27% hits;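 active means fall in fluorescence gain of 50% or more versus controls, with final raw signal at or below 3038400; inconclusive means same 50% fall but final raw signal above 3038400; inactive means fall in fluorescence gain under 50%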;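 further: plate controls were neutral control wells for no effect and wells lacking membranes for full effect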
ALR H2O2 inh – inhibitors of human ALR sulfhydryl oxidase, primary screen, biochemical, H2O2 detection, HRP-luminol luminescence, single point; AID 485317, 2010; purified ALR, DTT oxidation; 290,000 compounds, 3.8% hits; inhibition, % (test concentration not listed);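 active means mean replicate inhibition above about 79%, with every replicate also reaching it, limit read from the data; inconclusive means only one of the two criteria met; inactive means mean below limit and not every replicate reaching it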
* marks the source's active call; other numbers are inactive results; i = inactive; ? = inconclusive; / = not tested or not shown; + = active, no number.

SMILES | Efflux pump mplx | Rtt109 HAT inh | GRK2 inh | HDAC3 inh | Rce1 inhib | ALR H2O2 inh
C/C(=N\Nc1ccccn1)c1ccc(N2CCOCC2)cc1 | 0 | 1 | 0 | 0 | i | 98*
O=C(Nc1ccc(O)cc1)c1ccc2c(c1)C(=O)N(N1C(=O)c3ccccc3C1=O)C2=O | 0 | 1 | 4 | 3 | / | 91*
CC1(C)Cc2c(sc(NC(=O)COc3ccc(Cl)cc3)c2C#N)C(C)(C)N1 | 1.6* | -6 | 0 | -1 | i | -1
Cc1ccc(S(=O)(=O)N2CCC(C(=O)OC(C)C(=O)NCc3ccccc3)CC2)cc1C (centres undefined) | 0 | 10 | 0 | 2 | i | -4
CCN(CC(=O)Nc1c(F)cccc1F)C(=O)CCSc1ccc(F)cc1 | 0 | -3 | 0 | -3 | i | -3
COc1ccc(OC)c2sc(N(CCCN(C)C)C(=O)CCS(=O)(=O)c3ccccc3)nc12 | 0 | 83* | 0 | 0 | i | 52
COc1ccc(-c2nc(CS(=O)CC(=O)NCc3ccc(C)cc3)c(C)o2)cc1OC (centres undefined) | 0 | 20 | 4 | -4 | i | 99*
N#C/C(=C\c1ccc(O)cc1)C(=O)N1CCCC1 | 0 | -1 | 2 | -1 | i | 81*
COc1ccccc1NC(=O)CSc1nc2nc(C)cc(C)c2c(=O)[nH]1 | 0 | 8 | 0 | -1 | i | 91*
C=CCN(CC=C)C(=O)c1ccc(OC2CCN(S(=O)(=O)N(C)C)CC2)cc1 | 0 | -6 | 0 | 1 | i | -18
COC(=O)c1cc(-c2c(C)nn(-c3ccccc3)c2C)n[nH]1 | 0 | -10 | 3 | 1 | i | 86*
Cc1ccc(CNS(=O)(=O)c2c(C(=O)N3CCCCC3)c(C)n(C)c2C)cc1 | 0 | 11 | 3 | -6 | i | 4
COC(=O)CS(=O)(=O)c1nnc([C@H](Cc2ccccc2)NC(=O)OC(C)(C)C)o1 | 0 | 2 | 0 | 55* | i | 19
CCCCNC(=O)CC1N=C2c3ccccc3N=C(SCC(=O)Nc3cccc(C)c3)N2C1=O (centres undefined) | 0 | 6 | 1 | ? | i | 98*
COc1ccc(NC(=O)CSc2sc3c(O)cc(=O)[nH]c3c2C#N)c(OC)c1 | 0 | 9 | 7 | 9 | / | 33
Cc1nc(N)sc1-c1csc(Nc2ccccc2)n1 | 1 | -2 | 0 | 1 | i | 18
O=c1[nH]n(-c2ccc(Cl)cc2)c2ncccc12 | 0 | -1 | 0 | -9 | i | 99*
CCCc1nc(SCC(=O)c2ccc(OC)cc2)c2ccccc2n1 | 0 | 8 | 1 | 23 | i | 90*
CC(C)(C)c1nc(SCC(=O)Nc2ccc3c(c2)OCCO3)c2ccccc2n1 | 0 | -5 | 0 | ? | i | -62
CN(CC(=O)Nc1ccc(Cl)cc1)C(=O)c1cccc(S(=O)(=O)N2CCN(Cc3ccccc3)CC2)c1 | 0 | -6 | 2 | 7 | / | -4
CCOC(=O)c1c(OCC)[nH]c2ccc(O)cc12 | 0 | -2 | 0 | -8 | i | 87*
Cn1c(SCC(=O)Nc2cccc3ccccc23)nc(O)cc1=O | 0 | 2 | 2 | 4 | i | 98*
O=C(/C=C/c1ccco1)N1CCN(S(=O)(=O)c2cccc([N+](=O)[O-])c2)CC1 | 0 | 6 | 79* | 4 | / | -9
NC(=O)c1ccc(NC(=O)c2ccc(COc3ccccc3Br)cc2)cc1 | / | 2 | / | / | / | /
CS(=O)(=O)c1ncc(Cl)c(C(=O)Nc2ccc(N3CCOCC3)cc2)n1 | 0 | 110* | 2 | / | i | 55
SMILES | Efflux pump mplx | Rtt109 HAT inh | GRK2 inh | HDAC3 inh | Rce1 inhib | ALR H2O2 inh
COc1ccccc1N1CCN(C2CCCN(C(=O)CCc3c(C)noc3C)C2)CC1 (centres undefined) | 0 | -15 | 0 | 0 | i | 94*
O=C(CCl)N(C1CCCC1)C1CCS(=O)(=O)C1 (centres undefined) | 0 | -7 | 4 | 2 | i | -2
COc1ccc(C(=O)CC(=O)C(=O)Nc2cccc(F)c2)cc1 | 1 | -1 | 1 | 0 | i | 80*
O=C(CCN1CCOCC1)Nc1ccc(F)cc1 | 0 | -9 | 0 | -1 | / | 3
O=C1CSC(c2cccnc2)N1c1cccc(Cl)c1 (centres undefined) | 0 | -4 | 0 | 9 | i | 99*
Cc1cc2cc3c(cc2nc1SCC(=O)O)CCC3 | 0 | -7 | 1 | 12 | i | 98*
O=C(Cc1cccs1)NCc1cccs1 | 0 | -3 | 0 | -13 | i | -6
CC(C)c1c(C(=O)N/N=C/c2ccc(OCc3ccc(F)cc3)cc2)nnn1-c1nonc1N | -1 | 0 | 7 | 7 | i | 3
O=C(CN1CCOc2ccccc21)NCc1ccco1 | 0 | 2 | 0 | -4 | i | 51
CC(C)CNC(=O)CCc1nc(-c2ccccc2)no1 | 0 | 1 | 2 | 2 | i | 8
CCNC(=O)COc1ccc(/C=C2\COc3ccccc3C2=O)cc1OC | 0 | 15 | 4 | -3 | / | 18
O=C(Nc1ccc(F)cc1)C1CCCN(C2=NS(=O)(=O)c3ccccc32)C1 (centres undefined) | 0 | 1 | 2 | 0 | / | 0
COc1cccc(N2C(=O)CC(Nc3ccc(N4CCOCC4)cc3)C2=O)c1 (centres undefined) | 0 | 15 | 3 | 1 | i | 99*
OC(CN(c1ccccc1)c1ccccc1)Cn1cnc2ccccc21 (centres undefined) | 0 | -9 | 0 | 2 | i | 99*
CCOC(=O)C1CCCN(C(=O)c2cc(S(=O)(=O)Nc3ccccc3OC)ccc2C)C1 (centres undefined) | 0 | 2 | 0 | 0 | i | -3
COc1cc(C2Nc3cc(C)c(C)cc3NC3=C2C(=O)CC(C)(C)C3)ccc1OC(C)=O (centres undefined) | 0 | -9 | 0 | -2 | / | 80*
NS(=O)(=O)c1ccc(NC(=S)N2CCN(c3cccc(Cl)c3)CC2)cc1 | 0 | -5 | 0 | -4 | i | 29
Cc1ccc(NC(=S)NNC(=O)Nc2ccccc2)cc1 | 0 | -6 | 0 | -1 | i | 97*
Cc1ccc(OCc2cc(C(=O)N(C)Cc3cnc4ccccn34)no2)cc1C | 0 | -4 | 2 | -11 | i | 0
COc1ccc(Nc2ccc(Nc3ccc(OC)cc3)nn2)cc1 | 0 | -26 | 0 | 4 | i | -11

Screening data from PubChem.
